Bioassay records deposited in PubChem by National Center for Advancing Translational Sciences (NCATS).
Pf growth 48h: inhibits P. falciparum growth in the first generation, 48 h; Potency, µM (titrated, usually from 28.7 µM), inactives show at the top dose activity change, negative = inhibition, usual class: inhibitors; P. falciparum luciferase growth in erythrocytes, 48 h; 310,000 compounds, 5.9% hits; further: potency means the concentration at half of the fitted maximal effect; on the % scale 0 is the no-effect control and ±100 the full control effect
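First compound was added to culture medium, then infected red cells at 0.1% parasitemia and 2% hematocrit (final). After incubation at 37 C under 5% CO2, luciferase detection reagent was dispensed and light output recorded.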
LmPK inh: blocks Leishmania mexicana pyruvate kinase activity. Q27686. purified LmPK, Kinase-Glo ATP luminescence, 1 h. Potency, µM (series often up to 57.5 µM), inactives show top-dose activity change, negative = inhibition, most hits filed as inhibitors. 290,000 compounds, 0.37% hits; further: potency means the concentration at half of the fitted maximal effect; on the % scale 0 is the no-effect control and ±100 the full control effect
Target sequence (Q27686 whole entry, looked up): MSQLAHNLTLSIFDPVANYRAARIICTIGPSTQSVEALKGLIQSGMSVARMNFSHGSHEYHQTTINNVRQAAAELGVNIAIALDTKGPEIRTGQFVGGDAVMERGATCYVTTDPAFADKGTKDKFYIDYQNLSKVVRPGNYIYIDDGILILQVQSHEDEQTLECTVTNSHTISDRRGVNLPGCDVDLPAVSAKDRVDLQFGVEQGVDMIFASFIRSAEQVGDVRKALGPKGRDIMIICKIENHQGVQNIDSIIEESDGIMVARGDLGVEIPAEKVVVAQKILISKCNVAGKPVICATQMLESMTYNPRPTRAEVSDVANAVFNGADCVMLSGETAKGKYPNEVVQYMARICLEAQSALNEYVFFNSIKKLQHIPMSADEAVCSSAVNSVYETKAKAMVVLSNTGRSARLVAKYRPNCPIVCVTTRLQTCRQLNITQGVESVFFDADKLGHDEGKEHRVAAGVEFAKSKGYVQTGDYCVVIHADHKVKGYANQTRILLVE
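ATP generated from ADP (0.1 mM) and PEP (0.5 mM) by 0.1 nM LmPK over 1 h at room temperature (pH 7.2 imidazole buffer) was detected by coupled luciferase luminescence. Values were normalized to uninhibited and no-enzyme wells.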
Pf growth 96h: P. falciparum growth inhibition at 96 hours | Potency, µM (doses to about 28.7 µM), for the others: top-dose activity change, negative = inhibition, usual class: inhibitors | 320,000 compounds, 6.9% hits | P. falciparum luciferase reporter growth, 96 h; further: potency means the concentration at half of the fitted maximal effect; on the % scale 0 is the no-effect control and ±100 the full control effect
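96 h incubation, 37 C, 5% CO2, of luciferase-reporter P. falciparum-infected RBCs (2% hematocrit, 0.05% parasitemia final) with test compounds; endpoint luminescence.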
Cycloheximide cs: counter-screen hit for Shiga toxin inhibitors, cycloheximide; cell reporter, cycloheximide protein synthesis inhibition counterscreen; max response, %; 300,000 compounds, 12% hits; AID 2314; in the data active means max response mostly above about 13%, no sharp cut-off; inactive means mostly below about 14%; further: read at 38.3 µM for the half of the compounds with a filed dose; 0% is about no effect
Shiga inhibitor: inhibitors of Shiga toxin in Vero cells; Vero cells, Shiga toxin protein synthesis inhibition reporter; inhibition, % at 38.7 µM; 290,000 compounds, 9.2% hits; AID 2315; in the data active means inhibition mostly above about 28%, no sharp cut-off; inactive means mostly below about 43%; further: 0% is about no effect
* marks the source's active call; other numbers are inactive results; ? = inconclusive; · = no result given; + = active, no number; [ ] = remark or other dose. The list is not random: actives were taken first. Their share in the collection is about 22%. Unless noted, the call rests on the fitted dose curve; in most records, active means well fitted inhibition curve with a large enough effect; inconclusive means small, poorly fitted or top-dose-only effect, or another doubt; inactive means no such curve, though single readings can be large or run the other way.

SMILES	Pf growth 48h	LmPK inh	Pf growth 96h	Cycloheximide cs	Shiga inhibitor
O=C(N/N=C/c1ccc(Br)s1)c1ccco1	-26%	-4%	-3%	55*	91*
O=C(c1cc(-c2ccccc2)nc2ccccc12)N1CCCc2ccccc21	2.9µM*	-3%	?	13	-6
COc1ccc(NS(=O)(=O)c2ccc3ccccc3c2)c2ncccc12	2.9µM*	2%	11%	-1	2
O=C1NN(c2ccc(F)cc2)C(=O)/C1=C/c1cccs1	11%	4%	0%	9	-4
COC(=O)C(CCSC)NC(=O)c1cc2c(n(-c3ccc(C)cc3)c1=O)CCCC2=O (configuration not stated)	23%	27%	?	19*	25
Nc1nonc1-c1noc(-c2ccccc2Br)n1	41%	-10%	?	30*	38*
O=Cc1ccc(C(=O)OCC(=O)N2CCCC2)cc1	16%	-3%	18%	-2	18
COc1cc(NC(=O)Cc2ccccc2)ccc1NC(=O)c1ccco1	36%	-2%	?	14	19
Cc1ccccc1/C=N/Nc1ncnc2nc[nH]c12	-15%	-27%	8%	21*	72*
CCCCN(CC)CCCNC(=O)c1cn(CC(C)C)c(=O)c2c1c1ccccc1n2C	13µM*	3%	-25%	1	-6
Cc1ccc2c(c1)OC(c1ccc3c(c1)OCCO3)CC2=O (configuration not stated)	124%	-2%	208%	29*	67*
COC(=O)C(C)Oc1ccc2cc(-c3ccccc3)c(=O)oc2c1 (configuration not stated)	47%	4%	61%	8	13
O=C(CN(C(=O)c1csnn1)c1ccc2c(c1)OCCO2)NCc1ccccc1	25%	2%	5%	14	27
COc1ccc(NS(=O)(=O)c2ccc(NC(=S)NC(=O)c3ccc(Br)cc3)cc2)nn1	19%	3%	12µM*	-2	-8
COC(=O)C(CC(=O)c1ccc(Cl)cc1)c1ccc(C(C)C)cc1 (configuration not stated)	-19%	1%	?	37*	70*
CCOc1ccc(C2=NNC(c3cccnc3)=Nc3ccc(OC)cc32)cc1	?	12%	?	8	15
O=C(NC1CCCC1)C(c1cccnc1)N(CCc1ccccc1)C(=O)c1ccco1 (configuration not stated)	5.2µM*	-3%	43%	-1	2
Cc1ccc(Cn2nnnc2CN2CCC(c3nc4ccc(Cl)cc4[nH]3)CC2)cc1	?	2%	?	-1	-7
O=C(CNC(=O)N1CC(=O)Nc2ccccc21)NCc1cccc(Cl)c1	4%	-3%	?	1	-9
CCn1c(-c2ccccc2)csc1=Nc1ccc(O)cc1	29%	2%	?	48*	82*
COc1ccc([N+](=O)[O-])cc1N(CC(O)CN1C(=O)NC(C)(C)C1=O)S(=O)(=O)c1ccccc1 (configuration not stated)	22%	6%	15µM*	-6	-15
COc1ccc(OC)c(Nc2nc(N)nc(CSc3nnc(-c4ccncc4)o3)n2)c1	11%	4%	·	-4	14
Cc1cccc(C(=O)CC(=O)c2cc(Cl)ccc2O)c1	·	-12%	·	27*	50*
CC(C)(C)CC(=O)Nc1nnc(SCC(=O)NC2CCCCC2)s1	?	1%	4%	-7	1
NC(=O)CN1C(=O)C(=O)N(Cc2cccc(C(F)(F)F)c2)C1=O	-7%[0.00184 µM]	-3%	48%	5	2
SMILES	Pf growth 48h	LmPK inh	Pf growth 96h	Cycloheximide cs	Shiga inhibitor
CCN(CC(=O)Nc1c(F)cccc1F)C(=O)CCNS(=O)(=O)c1ccccc1C(F)(F)F	?	·	-6%	·	·
CCOC(=O)c1cnc(SCc2ccc(C(C)(C)C)cc2)nc1N	?	7%	?	-1	-12
COc1cc(N/C(=N/S(=O)(=O)c2ccccc2)c2ccccc2)ncn1	118%	2%	-12%	46*	68*
CCCNC(=O)N1[C@H]2CC[C@@H]1C(C(=O)OC)=C(c1cccc(C#N)c1)C2	-15%	·	3%	·	·
CN1CC=C2C(C#N)=C(N)C(C#N)(C#N)C(CCc3ccccc3)C2C1 (configuration not stated)	-24%	4%	7.4µM*	-2	-10
COc1ccc(C2CC(=O)C3=C(C2)Nc2ncnn2C3c2ccccc2C)c(OC)c1 (configuration not stated)	7.4µM*	5%	8.3µM*	0	-20
CSc1ccccc1NC(=S)N/N=C/c1cccn1Cc1ccc(F)cc1	?	0%	35%	7	21
O=C(N/N=C/c1ccccc1OCC(=O)N1CCCC1)C(=O)Nc1ccccc1F	48%	?	48%	33*	+
c1ccc(-c2noc(CC3CCCCC3)n2)cc1	173%	-5%	-49%[5.75 µM]	31*	48*
Cc1ccc(S(=O)(=O)Nc2cccc(C(=O)NCCN3CCOCC3)c2)cc1F	-18%	·	-29%	·	·
O=C(NCC1(N2CCCCC2)CCCCC1)c1cccc(S(=O)(=O)Nc2ccc(F)cc2)c1	8.3µM*	·	?	·	·
O=C(O)c1[nH]c(=O)[nH]c(=O)c1F	0.012µM*	6%	0.0033µM*	1	-6
CC(C)C(=O)N1CCN(c2ccc(NC(=O)c3cccs3)cc2)CC1	?	5%	104%	-3	-5
COc1ccc(Nc2nccc(OC)c2C#N)cc1	10%	-4%	32%	-7	-7
CNC(=O)[C@H](Cc1c[nH]c2ccccc12)NC(=O)[C@@H](CC(=O)NO)CC(C)C	3.8µM*	·	11%	·	·
Cc1c(Cl)cccc1NC(=O)CS(=O)(=O)c1ccccc1	-7%	1%	23%	8	-9
Nc1cc(N)nc(SCC(=O)NC(=O)NC2CCCC2)n1	1%	·	-33%	·	·
CCOc1ncccc1C(=O)Nc1nc(C(C)(C)C)cs1	5%	-11%	?	20	32
COC(=O)c1ccc(NC(=O)CCC(=O)c2ccc(F)cc2)cc1	35%	5%	22%	-1	2
Cc1ccc(SCc2cc(-c3ccc(Cl)cc3)no2)cc1	-4%	11%	?	2	-7
COc1ccccc1C(=O)Nc1ccc(S(=O)(=O)Nc2nccs2)cc1	14%	4%	19%	0	21
CC(=O)c1c(C)oc2c1cc(O)c1ccccc12	33%	0%	28%	20*	31
CCOc1ccccc1C(=O)Nc1cccc(-c2ccc(N3CCOCC3)nn2)c1	?	·	9.3µM*	·	·
